# From PubChem BioAssay (Tox21)
# Results filed as inconclusive are left out. Entries that show only a call come without a potency. Calls of active or inactive are those of the source. Calls come from the whole dose curve; as a rule, active = well fitted cell-killing curve with a large enough effect in the repeat runs; inconclusive = weak or mixed curves, or effect the other way; inactive = flat fitted curve, though single readings scatter.
# Assay: qHTS assay to identify small molecule agonists of the androgen receptor (AR) signaling pathway in the presence of an antagonist - cell viability counter screen (AID 1259379); note: nearly all actives have a fitted effect of over 25% in size
# Settings: MDA-kb2 viability, CellTiter-Fluor, 16 h; series mostly up to 92.4 µM
# From the text: National Center for Advancing Translational Sciences [NCATS]
# NIH Chemical Genomics Center [NCGC]
# U.S. Environmental Protection Agency [EPA]
# National Institutes of Environmental Health Sciences [NIEHS]
# National Toxicology Program [NTP]
# U.S. Food and Drug Administration [FDA]
# Androgen receptor (AR) is an important member of nuclear receptor family. Its signaling plays a critical role in AR-dependent prostate cancer and other androgen related diseases. Considerable attention has been given in the past decades to develop methods to study and screen for the environmental chemicals that have the potential to interfere with metabolic homeostasis, reproduction, developmental and behavioral functions. Therefore AR binding assay for screening against androgen agonists and antagonists can be used to identify potential endocrine disruptors.
# MDA-kb2 cells (from ATCC, deposited by Wilson et al.) are human breast carcinoma cells that were stably transfected with a luciferase reporter gene under control of the MMTV promoter that contains response elements for both androgen receptor (AR) and glucocorticoid receptor (GR). This particular screening for measuring luciferase reporter gene activity using MDA-kb2 cells against Tox21 10K library compounds is a confirmation study on agonist mode screening in the presence of AR-antagonist compound (Nilutamide) at 3.0uM final concentration. The cytotoxicity of the compounds was tested in parallel by measuring the cell viability using CellTiter-Fluor assay system (Promega, Madison, WI) in the same wells.
# Tox21 Assay Protocol Summary:
# MDA-kb2 cells (cells cultured without CO2) were dispensed at 3,000 cells/well in 4uL of culture medium into white wall/solid-bottom 1536-well plates (Corning Life Sciences, Corning, NY) using a Multidrop Combi (Thermo Fisher Scientific Inc., Waltham, MA) dispenser. The assay plates were incubated at 37C and 0% CO2 for 5hr. One uL of 3.0uM (final concentration) Nilutamide or assay buffer was added using two separate tips of Flying Reagent Dispenser (FRD, Aurora Discovery, San Diego, CA). Then 23nL of compounds dissolved in DMSO at 15 concentrations and positive controls were transferred to the assay plates using a Pintool station (Wako, San Diego, CA). The assay plates were incubated at 37C and 0% CO2 for 16 hr. After 15hr incubation at 37C, 1uL/well CellTiter-Fluor reagent (Promega Corporation) was added to each well of the assay plates using FRD. After 1hr incubation at 37C and 0% CO2, the fluorescence signal was measured using a ViewLux plate reader (PerkinElmer, Shelton, CT).
row,SMILES,Potency
1,c1cnc(N2CCN(Cc3ccc4c(c3)OCO4)CC2)nc1,inactive
2,CC(=O)CC(C)(C)C1CCCCC1,inactive
3,CCO[Si](CCC1CCC2OC2C1)(OCC)OCC (stereo not given),inactive
4,CC(C)(C)NCCNC(C)(C)C,inactive
5,OC[C@]1(O)OC[C@@H](O)[C@H](O)[C@@H]1O,inactive
6,N=c1nc(N2CCCCC2)cc(N)n1O,inactive
7,Nc1nc2c(ncn2COC(CO)CO)c(=O)[nH]1,inactive
8,COCCc1ccc(OCC(O)CNC(C)C)cc1 (stereo not given),inactive
9,CS(=O)(=O)O,inactive
10,CCN1CCC[C@H]1CNC(=O)c1cc(S(N)(=O)=O)ccc1OC,inactive
11,c1ccc(CC2=NCCN2)cc1,inactive
12,CCN1CCC[C@H]1CNC(=O)c1c(O)c(Cl)cc(Cl)c1OC,inactive
13,OCCCC1CCCCC1,inactive
14,CC1(C)C(O)C(C)(C)C1O (stereo not given),inactive
15,CCn1ccnc1CC1COc2ccccc2O1 (stereo not given),inactive
16,O=C(O)c1ccccc1OP(=O)(O)O,inactive
17,O=c1cc(CO)occ1O,inactive
18,COC(=O)NN,inactive
19,CN(C)CCCSc1ccccc1NC(=O)/C=C/c1ccccc1,inactive
20,N=C(N)c1ccccc1,inactive

row,SMILES,Potency
1,CC(=O)OC/C=C(\C)CC/C=C(\C)CCC=C(C)C,inactive
2,OCCOc1ccc(OCCO)cc1,inactive
3,Cc1cc(O)cc2c1O[C@](C)(CCC[C@H](C)CCC[C@H](C)CCCC(C)C)CC2,inactive
4,O=S(O)CO,inactive
5,CCCCC/C=C\CCC=O,inactive
6,Cc1cccc(C)c1NC(=O)C(C)N (stereo not given),inactive
7,CC(=O)OCC(=O)[C@@]1(O)CC[C@H]2[C@@H]3CCC4=CC(=O)CC[C@]4(C)[C@H]3C(=O)C[C@@]21C,inactive
8,CCCCCSCCCCC,inactive
9,CC(=O)OCC(=O)[C@@]1(O)CCC2C3CCC4=CC(=O)CC[C@]4(C)C3[C@@H](O)C[C@@]21C (stereo not given in full),inactive
10,NS(=O)(=O)c1ccccc1Cl,inactive
11,O=C1OC(=O)C2CCCCC12 (stereo not given),inactive
12,C=CCOCC(CC)(CO)COCC=C,inactive
13,CC(C)OC(=O)c1ccccc1,inactive
14,C1OCOCO1,inactive
15,OC1CCCCC1c1ccccc1 (stereo not given),inactive
16,NCCc1cnc[nH]1,inactive
17,CCn1nc(C(=O)O)c(=O)c2cc3c(cc21)OCO3,inactive
18,CO[Si](CCCOCC1CO1)(OC)OC (stereo not given),inactive
19,C=C(C)C(=O)OCCCCCCCC(C)C,inactive
20,Cn1cc(S(C)=O)c(=O)c2ccc(F)cc21 (stereo not given),inactive
